In the supplement of paper PMC12282887:
± gives the standard deviation of the averaged measurements.

Tested on: E. coli BW25113 marRABp lux reporter
Test: promoter activity interaction Z-score (Lux/OD deviation from empty-vector control); higher = stronger promoter induction by the compound
Method: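 E. coli BW25113 (wild type or ΔmarA/ΔsoxS/Δrob) carrying pTU175 luxCDABE promoter reporters was grown in LB in 384-well plates at 37°C with each of 94 compounds at 4 two-fold concentrations, in biological duplicates. Luminescence and OD600 were read every 30 min for 12 h and integrated as AUC over 8 h (0-8 h WT, 1-9 h mutants). Lux AUC was divided by OD AUC; the interaction score is the residual of a Huber robust fit of each promoter against the empty-vector control, then Z-transformed per promoter.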

[1] = 0.25 µg/ml, genetic background: wild type
[2] = 0.25 µg/ml, genetic background: ΔmarA
[3] = 0.25 µg/ml, genetic background: Δrob
[4] = 0.25 µg/ml, genetic background: ΔsoxS
[5] = 0.5 µg/ml, genetic background: wild type
[6] = 0.5 µg/ml, genetic background: ΔmarA
[7] = 0.5 µg/ml, genetic background: Δrob
[8] = 0.5 µg/ml, genetic background: ΔsoxS

Structure (SMILES): COc1c(N2C[C@@H]3CCCN[C@@H]3C2)c(F)cc2c(=O)c(C(=O)O)cn(C3CC3)c12 [Moxifloxacin]
- promoter activity interaction Z-score (0.011 µg/ml, genetic background: wild type): 0.044 ± 0.089
- promoter activity interaction Z-score (0.011 µg/ml, genetic background: ΔmarA): 0.14 ± 0.15
- promoter activity interaction Z-score (0.011 µg/ml, genetic background: Δrob): -0.0981 ± 0.19
- promoter activity interaction Z-score (0.011 µg/ml, genetic background: ΔsoxS): 0.00173 ± 0.15
- promoter activity interaction Z-score (0.022 µg/ml, genetic background: wild type): 0.5 ± 0.56
- promoter activity interaction Z-score (0.022 µg/ml, genetic background: ΔmarA): 1.62 ± 0.86
- promoter activity interaction Z-score (0.022 µg/ml, genetic background: Δrob): 0.689 ± 0.17
- promoter activity interaction Z-score (0.022 µg/ml, genetic background: ΔsoxS): 0.0296 ± 0.046
- promoter activity interaction Z-score (0.044 µg/ml, genetic background: wild type): 4.34 ± 1.7
- promoter activity interaction Z-score (0.044 µg/ml, genetic background: ΔsoxS): 2.52 ± 1.1

Structure (SMILES): CO[C@@]12[C@H](COC(N)=O)C3=C(C(=O)C(C)=C(N)C3=O)N1C[C@@H]1N[C@@H]12 [Mitomycin C]
- promoter activity interaction Z-score (0.063 µg/ml, genetic background: wild type): -0.000521 ± 0.092
- promoter activity interaction Z-score (0.063 µg/ml, genetic background: ΔmarA): -0.0389 ± 0.12
- promoter activity interaction Z-score (0.063 µg/ml, genetic background: Δrob): 0.174 ± 0.0026
- promoter activity interaction Z-score (0.063 µg/ml, genetic background: ΔsoxS): -0.0406 ± 0.22
- promoter activity interaction Z-score (0.13 µg/ml, genetic background: wild type): 0.0648 ± 0.23
- promoter activity interaction Z-score (0.13 µg/ml, genetic background: ΔmarA): 0.518 ± 1.1
- promoter activity interaction Z-score (0.13 µg/ml, genetic background: Δrob): 0.208 ± 0.51
- promoter activity interaction Z-score (0.13 µg/ml, genetic background: ΔsoxS): 0.0422 ± 0.14
- promoter activity interaction Z-score [1]: 0.242 ± 0.24
- promoter activity interaction Z-score [2]: -0.125 ± 0.18
- promoter activity interaction Z-score [3]: 0.258 ± 0.1
- promoter activity interaction Z-score [4]: -0.121 ± 0.19
- promoter activity interaction Z-score [5]: -0.107 ± 0.17
- promoter activity interaction Z-score [6]: 0.219 ± 0.99
- promoter activity interaction Z-score [7]: -0.172 ± 0.14
- promoter activity interaction Z-score [8]: -0.177 ± 0.11

Structure (SMILES): CC1(C)S[C@@H]2[C@H](NC(=O)[C@H](N)c3ccc(O)cc3)C(=O)N2[C@H]1C(=O)O [Amoxicillin]
- promoter activity interaction Z-score [1]: -0.00562 ± 0.025
- promoter activity interaction Z-score [2]: -0.347 ± 0.22
- promoter activity interaction Z-score [3]: -0.215 ± 0.082
- promoter activity interaction Z-score [4]: -0.207 ± 0.2
- promoter activity interaction Z-score [5]: -0.157 ± 0.027
- promoter activity interaction Z-score [6]: -0.297 ± 0.22
- promoter activity interaction Z-score [7]: -0.322 ± 0.047
- promoter activity interaction Z-score [8]: -0.372 ± 0.14
- promoter activity interaction Z-score (1 µg/ml, genetic background: wild type): -0.138 ± 0.097
- promoter activity interaction Z-score (1 µg/ml, genetic background: ΔmarA): -0.483 ± 0.18
- promoter activity interaction Z-score (1 µg/ml, genetic background: Δrob): -0.211 ± 0.031
- promoter activity interaction Z-score (1 µg/ml, genetic background: ΔsoxS): -0.251 ± 0.091
- promoter activity interaction Z-score (2 µg/ml, genetic background: wild type): 2.97
- promoter activity interaction Z-score (2 µg/ml, genetic background: ΔmarA): 2.07
- promoter activity interaction Z-score (2 µg/ml, genetic background: Δrob): 3.21
- promoter activity interaction Z-score (2 µg/ml, genetic background: ΔsoxS): 1.67
